Sampled rows, rich in hits. Any-hit rate of the full collection: about 11%.
HEK293 tox: kills HEK 293 cells | HEK 293 viability, ATP luminescence (CellTiter-Glo), 48-72 h | Potency, µM (top dose mostly 115 µM), inactives show top-dose activity change, negative = cytotoxicity, actives largely listed as inhibitors | 94,000 tested, 6.6% active; also: % is scaled to controls: 0 for no effect and ±100 for the full control effect; nearly all actives have a fitted effect of over 60% in size
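HEK 293 seeded at 250 cells/well receive compound via pintool. After 48 or 72 hr at 37 degree Celsius, 5% CO2 and 95% humidity, CellTiter-Glo is dispensed and luminescence read following 10 min at room temperature.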
3T3 cytotox: cytotoxic compounds in NIH 3T3 cells; NIH 3T3 viability, CellTiter-Glo ATP luminescence, 48-72 h; Potency, µM (titrated, usually from 96.7 µM), inactives show at the top dose activity change, negative = cytotoxicity, hits mostly inhibitors; 94,000 tested, 4.3% active; AID 1345082; also: % is scaled to controls: 0 for no effect and ±100 for the full control effect; nearly all actives have a fitted effect of over 55% in size
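Cells were seeded at 400 per well, treated with pin-transferred compound, and kept 48 or 72 hr at 37 °C before CellTiter-Glo addition and luminescence imaging of cellular ATP.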
FLuc inh: blocks purified firefly luciferase enzyme activity. purified P. pyralis luciferase, luminescence, biochemical. P08659. 76,000 tested, 2.5% active. Potency, µM (series often up to 115 µM), actives largely listed as inhibitors; also: % is scaled to controls: 0 for no effect and ±100 for the full control effect; nearly all actives have a fitted effect of over 65% in size
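Purified 10nM P. pyralis luciferase with 10uM D-luciferin and 10uM ATP in 50mM Tris acetate pH 7.5, 10mM Mg acetate, 0.01% Tween-20, 0.05% BSA. qHTS titration; luminescence read by CCD imager.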
NPR1 antag: blocks ANP-stimulated signaling of human Npr1 receptor. HEK293 hNpr1 GloSensor cGMP, ANP-stimulated luminescence. Potency, µM (highest dose often 46.3 µM), for the others: at the highest dose activity change, negative = inhibition, actives largely listed as inhibitors. 76,000 tested, 1.6% active. AID 1347048; calls by dose curve; also: % is scaled to controls: 0 for no effect and ±100 for the full control effect; nearly all actives have a fitted effect of over 60% in size
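HEK293 cells stably expressing human Npr1 and cGMP GloSensor pGS-40F, loaded 2 h with 2% GloSensor reagent, given compound 30 min at room temperature. Luminescence read before and 20 min after 0.1 nM hNppA.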
NPR1 antag cnf: hNpr1 antagonism, confirmation assay | HEK293 hNpr1 cGMP GloSensor luminescence, ANP-stimulated | 1,400 tested, 76% active | AID 1347044 | Potency, µM (top dose mostly 57.6 µM), for inactives: at the highest dose activity change, negative = inhibition, usual class: inhibitors | shares compounds with NPR1 antag; calls by dose curve; also: nearly all actives have a fitted effect of over 70% in size
Npr2 selectivity: antagonizes human Npr2, subtype selectivity check; 1,400 tested, 67% active; Potency, µM (highest dose often 57.6 µM), inactives show top-dose activity change, negative = inhibition, usual class: inhibitors; HEK293 hNpr2 GloSensor cGMP luminescence, CNP-stimulated; shares compounds with NPR1 antag; calls by dose curve; also: nearly all actives have a fitted effect of over 70% in size
FLuc inh counter: inhibits firefly luciferase, false Npr1 antagonist flag. shares compounds with NPR1 antag. purified FLuc enzyme, luminescence, Km substrate. Potency, µM (top dose mostly 57.6 µM), inactives show at the highest dose activity change, negative = inhibition, most hits filed as inhibitors. 1,400 tested, 0.7% active. AID 1347047; also: 0% is about no effect
GloSensor cGMP: counter-screen for Npr1 antagonists: GloSensor control cell line | shares compounds with NPR1 antag | HEK293 GloSensor cGMP, SNP-stimulated, luminescence | Potency, µM (top dose mostly 57.6 µM), without a hit: top-dose activity change, negative = inhibition, usual class: inhibitors | 1,400 tested, 69% active; calls by dose curve; also: % is scaled to controls: 0 for no effect and ±100 for the full control effect; nearly all actives have a fitted effect of over 70% in size
An asterisk follows results filed as active; i = inactive; ? = inconclusive; . = no result shown; [ ] = remark or other dose. Unless noted, calls follow the shape of the dose curve; as a rule, active = well fitted curve in the direction sought with a large enough effect; inconclusive = small, poorly fitted or top-dose-only effect, or another doubt; inactive = no such curve, though single readings can be large; an effect the other way counts as inactive or inconclusive. Potency is read from the fitted curve at half-maximal effect.

SMILES | HEK293 tox | 3T3 cytotox | FLuc inh | NPR1 antag | NPR1 antag cnf | Npr2 selectivity | FLuc inh counter | GloSensor cGMP
COCCN1C(=O)c2ccccc2C(C(=O)Nc2cc(C)ccc2OC)C12CCCCC2 (stereo not given) | ? | -16% | i | ? | 22µM* | 12µM* | -3% | 8%
COC1CN(c2cccc(F)c2)C12CCN(C(=O)c1sc(C)nc1C)CC2 (stereo not given) | ? | -3% | i | -3% | . | . | . | .
Cc1ccc(C2Cn3cnc(C(=O)N4CCC(C(=O)NC5CCCC5)CC4)c3CO2)cc1 (stereo not given) | 4% | i | ? | -10% | . | . | . | .
CN1CCC(OC2CCN(S(=O)(=O)c3ccccc3C(F)(F)F)CC2)CC1 | -11% | -31% | i | -4% | . | . | . | .
CC(C)CCN1C(=O)CC[C@]2(C(=O)N3CCN(c4ccc(F)cc4)CC3)CCCC[C@@H]12 | ? | ? | i | -11% | . | . | . | .
O=C(CCC1CCCC1)N1CCC(c2noc(COc3ccc(F)cc3)n2)C1 (stereo not given) | 45µM* | ? | i | 10µM* | 11µM* | 15µM* | -7% | 9.7µM*
CCCN1C(=O)Cc2cc(C(=O)NC(C)c3ccc(OCC)cc3)ccc21 (stereo not given) | ? | ? | i | ? | ? | ? | 2% | ?
CCCc1cc(CN(C)c2nc(CCN)nc3sc(C)c(C)c23)[nH]n1 | 35µM* | ? | i | -24% | -25% | ? | 6% | 2%
O=C(c1cc(Cl)ccc1F)N1CCC(Cc2nc(-c3ccc(F)cc3)no2)CC1 | ? | ? | i | 3.2µM* | 4.3µM* | 5.4µM* | 4% | 4.3µM*
O=C1COc2ccc(NCc3cccs3)nc2CN1CCOc1ccccc1 | 89µM* | ? | i | 14µM* | 20µM* | 22µM* | 6%[86.2 µM] | 18µM*
Fc1ccc(CCC2CCCNC2)cc1F (stereo not given) | -5% | 3% | i | -1% | . | . | . | .
CN(Cc1cnc2ccccc2c1)C(=O)c1ccc(CCC(C)(C)O)cc1 | 40µM* | ? | i | 2.5µM* | 5.4µM* | 6.9µM* | 3% | 3.9µM*
O=C(NC1CCCN(c2cc(-c3ccccc3)[nH]n2)C1)c1ccccc1 (stereo not given) | ? | ? | ? | -21% | . | . | . | .
Cc1cc(=O)n(CC(=O)Nc2ccc(F)cc2)c(N2CCN(c3ccccc3)CC2)n1 | ? | ? | i | 0% | . | . | . | .
O=C(Nc1ccc(Oc2ccccc2)cc1)O[C@@H]1CO[C@H]2[C@@H]1OC[C@@H]2NS(=O)(=O)c1ccc(Cl)cc1 | 35µM* | 32µM* | i | ? | 11µM* | 12µM* | -13% | 9.7µM*
COc1cccc([S+](=O)([O-])N2CCN(C(=O)c3nc4cccnc4n(C4CC4)c3=O)CC2)c1 | i | -27% | . | . | . | . | . | .
CC1CCCN(c2ncnc3c2CN(c2ccccc2)C(=O)N(C)C3)C1 (stereo not given) | i | -7% | i | 0% | . | . | . | .
CC(=O)Nc1ccc(S(=O)(=O)N[C@H]2CO[C@H]3[C@@H]2OC[C@@H]3Nc2nccc(-c3cccc(F)c3)n2)cc1 | 16µM* | ? | i | 11µM* | 14µM* | 17µM* | 1% | 12µM*
COc1ccc(-c2nccc3c(=O)cc(N4CCN(C)CC4)oc23)cn1 | i | ? | i | -1%[70.6 µM] | . | . | . | .
O=C(O)COc1ccc(-c2nccc3c2C(=O)N(Cc2cccc(C(F)(F)F)c2)CC(CNC(=O)C2CCOCC2)O3)cc1 (stereo not given) | ? | ? | i | ? | 8.6µM* | ? | 5% | 5.4µM*

High-throughput results as filed in PubChem BioAssay.
